TRHR ag = agonists of human TRH receptor; 0.18% of 360,000 active; activation, % at 2 µM; TRHR cells, calcium flux fluo-8, FDSS agonist mode; further: 0% is about no effect
Target sequence (P34981 whole entry, looked up): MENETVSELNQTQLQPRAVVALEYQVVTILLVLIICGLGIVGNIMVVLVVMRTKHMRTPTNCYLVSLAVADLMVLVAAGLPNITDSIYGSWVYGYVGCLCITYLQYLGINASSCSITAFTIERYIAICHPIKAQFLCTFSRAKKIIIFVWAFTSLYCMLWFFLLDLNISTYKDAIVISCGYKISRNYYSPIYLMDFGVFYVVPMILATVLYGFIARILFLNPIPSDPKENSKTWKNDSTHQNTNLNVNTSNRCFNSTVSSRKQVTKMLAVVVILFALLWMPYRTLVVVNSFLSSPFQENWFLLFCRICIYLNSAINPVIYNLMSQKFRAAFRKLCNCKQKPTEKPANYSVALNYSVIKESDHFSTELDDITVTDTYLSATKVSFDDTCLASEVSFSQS
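In this calcium-flux screen, cells bearing human TRHR are dye-loaded with fluo-8, baselined for 10 cycles, then exposed to library compounds; positive kinetic calcium responses during the agonist phase mark hits, with TRH as control.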
D1 PAM = human D1 dopamine receptor positive modulation | P21728 | HEK293 TREx D1 cells, calcium flux, dopamine EC20 potentiation | potentiation, % at 10 µM | 0.036% of 360,000 active; in the data active means potentiation above about 30%; further: 0% is about no effect
D1 antag = blocks dopamine activation of the human D1 receptor; 3.2% of 360,000 active; activity change, negative = inhibition, % at 10 µM; P21728; HEK293 TREx D1 cells, calcium flux, dopamine EC80; stronger effect = lower value; in the data active means activity change below about -30%; further: on the % scale 0 is the no-effect control and ±100 the full control effect
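Tetracycline-induced HEK293 T-REx cells with force-coupled D1 receptor were loaded with a no-wash calcium dye. Compound was added after a 10 s baseline and read kinetically for 180 s; EC80 dopamine was then added and calcium flux followed another 180 s.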
D1 ag = human D1 receptor agonism; activation, % at 2 µM; 1% of 360,000 active; HEK293 T-REx D1 cells, calcium flux, agonist mode; further: 0% is about no effect
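Inducible HEK293 T-REx D1 cells, force-coupled to calcium signalling, were plated at 4000 cells/well with tetracycline and held overnight at 30 C. After no-wash calcium dye loading, compound-evoked calcium rise over 180 s flagged agonists.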
TRHR enhancer = allosteric enhancers of human TRH receptor; TRHR cells, fluo-8 calcium fluorescence, EC20 TRH enhancement; P34981; enhancement, % at 2 µM; 0.66% of 360,000 active; in the data active means enhancement above about 30%; further: 0% is about no effect
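TRHR-expressing cells loaded with fluo-8 calcium dye were read kinetically (ex 480/em 530) during compound addition, then stimulated with an EC20 of TRH (10 nM final). Enhancement of the Gq-mediated intracellular calcium response was scored.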
Epigenetic derep = derepresses silenced GFP reporter in murine cells; murine LDR cells, GFP reporter derepression, 30 h; Potency, µM (series often up to 53.9 µM), for inactives: top-dose GFP activation, usual class: activators; 0.2% of 280,000 active; AID 1865; active means well fitted activation curve with a large enough effect; further: potency means the concentration at half of the fitted maximal effect; % of control where 0% means no effect; nearly all actives have a fitted effect of over 60% in size
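Readout is the number of GFP-expressing murine LDR cells, counted by cytometry following washing. Cells were treated with compound for 30 h at 37 C; the stably integrated CMV-GFP locus is normally silent.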
The depositor's hits bear a star; ? = inconclusive; nt = not tested or not shown; ! = a repeat was not active. In the library only some 4.6% were active in any assay of this set; here they are far more common. Unless noted, no stated cut-off is given here; in the data, active means activation above about 30%; inactive means the rest.

SMILES | TRHR ag | D1 PAM | D1 antag | D1 ag | TRHR enhancer | Epigenetic derep
Fc1ccc(-n2cc(CNCCc3cccnc3)c(-c3ccccc3Cl)n2)cc1 | 1 | 12 | -4 | 61* | 9 | 0%
Cc1nc2nc(NCc3ccccc3Cl)[nH]n2c(=O)c1Cc1ccccc1 | 0 | 0 | 7 | 1 | -6 | -2%
O=C(Nc1ccc(F)c(F)c1)NC1CCCCC1 | 1 | -6 | -32* | 18 | 0 | 0%
COc1ccc(-c2cn3cccnc3n2)cc1NC(=O)c1cc(C)cc(C)c1 | 0 | 2 | -87* | -1 | -4 | 1%
COC(=O)c1ccc(COc2cc(O)c3c(c2)OC(C)(C)CC3=O)cc1 | 0 | 6 | -35* | 18 | 3 | -9%
Cc1ccc2cccc(OCCCOc3ccccc3F)c2n1 | -1 | -14 | -49* | 6 | -6 | nt
CSc1ccc(CCNC(=O)CCCn2c(=O)c3cccn3c3ccccc32)cc1 | 0 | -5 | -1 | 6 | -1 | 10%
N#Cc1c(-c2ccccc2)cc(C2CC2)nc1N | -1 | -8 | -12 | 31* | 5 | 7%
COc1ccc(CCNC(=O)c2ccc3c(c2)nc2n3CCOC2)cc1OC | 0 | 2 | -21 | 1 | 5 | -3%
O=[S+]([O-])(c1ccc2c(c1)OCCO2)N1CCN([S+](=O)([O-])c2c(F)cc(O)cc2F)CC1 | 1 | -4 | -24 | 2 | -4 | nt
Cc1cc(-c2ccc(C)c(S(=O)(=O)Nc3cccc(CN4CCCC4)c3)c2)on1 | 0 | -11 | -61* | 3 | -5 | nt
COc1ccc(Nc2nc3ccccc3n3c(N)nnc23)cc1 | 0 | -1 | 8 | 1 | 6 | 1%
C[C@H](NC(=O)N1CCn2c1nc1ccccc12)C(=O)NC1CC1 | 0 | -3 | -85* | -2 | -23 | nt
COc1ccc(CCNC(=O)Cn2c(=O)nc(-c3ccccc3)c3ccccc32)cc1OC | -1 | -1 | -15 | 0 | -4 | -1%
COc1cc2cc3c(N)c(C(=O)NCc4ccco4)sc3nc2cc1OC | 1 | 1 | -4 | 1 | 8 | -7%
CC(C)C[C@@H](CC(=O)N[C@H](CC(=O)N[C@@H]1CCCC[C@H]1C(=O)N[C@H](CC(=O)N[C@@H](CCC(=O)O)CC(=O)O)Cc1c[nH]c2ccccc12)C(C)C)NC(=O)[C@@H]1CCCC[C@H]1N | nt | nt | nt | nt | nt | -1%
CN(C)c1ccc(C2C=C(c3ccc(Cl)cc3OC(F)F)Nc3ncnn32)cc1 (centres undefined) | 17 | -7 | 5 | 41* | -2 | 9%
Cc1ccccc1NC(=O)Cn1c(=O)oc2cc(Br)ccc21 | 0 | 0 | -25 | 18 | -5 | 4%
CC(=O)OCC1O[C@@H](O[C@@H]2C[C@H]3C(C)(C)[C@H](OC(C)=O)CC[C@]3(C)[C@H]3CC[C@]45C[C@]4(CC[C@H]5[C@@H](C)C[C@@H](O)[C@H](O)C(C)(C)O)[C@@]32C)[C@H](O)[C@@H](O)[C@@H]1O (some centres undefined) | 0 | 19 | 14 | 334* | 10 | 2%
N#CC1=C(N)C(C#N)(C#N)C(c2cccnc2)C2CCCC=C12 (centres undefined) | 2 | -3 | -30* | 4 | 0 | 1%
O=C(COC(=O)CNC(=O)c1cccc([N+](=O)[O-])c1)Nc1ccccc1OC(F)F | -1 | 2 | -8 | 4 | 34* | -2%
CCOc1ccccc1CNC(=O)CCCn1ncn2c(cc3occc32)c1=O | 0 | -2 | -40*! | 1 | -4 | 1%
Cc1cc(C)c(Cn2c(=O)n(CCCC(=O)NCc3ccc4c(c3)OCO4)c(=O)c3sccc32)c(C)c1 | -1 | 1 | -6 | 1 | -4 | 14%
CC(=O)Oc1cccc(N2C(=O)c3cccc4c([N+](=O)[O-])ccc(c34)C2=O)c1 | 5 | -9 | -54* | 3 | -5 | nt
COc1ccc(CCN(C)C(=O)CSc2nc3ncc(Cl)cc3[nH]2)cc1OC | 1 | -1 | -67* | -1 | -2 | -3%
SMILES | TRHR ag | D1 PAM | D1 antag | D1 ag | TRHR enhancer | Epigenetic derep
COC1CCN(C(=O)c2cc(COc3ccc(-n4cncn4)cc3)on2)CC1 | 1 | -1 | -13 | -1 | 1 | nt
COC(=O)CNC(=O)c1nn(-c2cccc(OC)c2)c(=O)c2ccccc12 | 0 | -2 | -40* | 2 | 1 | 1%
O=C(COC(=O)COc1ccc(Cl)cc1)NC1CCCC1 | -1 | 2 | -33* | 4 | 5 | nt
CCOC(=O)/C(=C/C=C1\Sc2cc(C)c(C)cc2N1CC)C(C)=O | 249* | 9 | -12 | 349* | 21 | ?
Cc1cc(C)c(Nc2cc(S(=O)(=O)O)c(N)c3c2C(=O)c2ccccc2C3=O)c(C)c1 | 0 | -2 | -15 | 40* | 3 | 6%
CCOC(=O)c1ccccc1NC(=O)N1CCN2CCCCC2C1 (centres undefined) | 0 | 0 | -10 | 0 | 4 | -1%
Cc1nn(-c2ccccc2)c(Cl)c1CN(C(=O)CCl)c1ccc(Cl)cc1 | -1 | -8 | -57* | 2 | -18 | -1%
COc1cc(OC)cc(C(=O)Nc2ccc3c(c2)N(C2CCCC2)C(=O)c2ccccc2S3)c1 | 0 | -2 | -3 | 7 | -4 | -1%
Cc1nnc2ccc(N3CCN(C(=O)c4ccccc4)CC3)nn12 | 0 | -2 | -62* | 0 | 0 | 0%
Cc1ccc(CNc2oc(-c3ccco3)nc2C#N)cc1 | 2 | -7 | -37* | 2 | -10 | -2%
Cc1ccc(NC(=O)C2CCCN(S(=O)(=O)c3ccc4c(c3)CCCC(=O)N4)C2)cc1N(C)C (centres undefined) | -1 | -5 | -7 | 1 | -9 | 1%
CCOC(=O)c1nn(-c2ccc(C)cc2)c(=O)c2c(N)scc12 | 0 | 6 | -12 | 0 | 3 | 0%
CC(=O)c1c(C)[nH]c(C(=O)Nc2nc(-c3ccc(-c4ccccc4)cc3)cs2)c1C | 0 | -5 | -11 | 5 | -1 | 0%
CCNC(=S)N(Cc1ccc2c(c1)OCO2)C1CC(=O)N(c2ccc(F)cc2)C1=O (centres undefined) | 1 | -5 | -60* | 5 | 2 | 0%
COc1ccc(NC(=O)CSc2nnnn2-c2ccc(OC)cc2)cc1 | 0 | 4 | -80* | -3 | 6 | -8%
O=c1ccn(-c2cccc(C(F)(F)F)c2)nc1-c1ccn(-c2ccccc2)n1 | 0 | -4 | -38* | -1 | -5 | -1%
Cc1ccn2cc(-c3ccc(NC(=O)c4ccco4)cc3)nc2c1 | -2 | -3 | -33* | 0 | -8 | -2%
Cc1ccc(CNC(=O)c2oc3ccc(S(=O)(=O)N4CCC(C)CC4)cc3c2C)cc1 | 0 | -1 | -19 | 2 | 21 | -1%
CCOC(=O)c1c(C)[nH]c(C(=O)COC(=O)CN2C(=O)C3CCCCC3C2=O)c1C (centres undefined) | 0 | 1 | -16 | 6 | 31* | 3%
COc1ccc(/C=N/NC(N)=S)cc1 | 1 | -2 | 0 | 1 | 0 | -3%
